Laboratory results from PubChem BioAssay (NCATS).
Results filed as inconclusive are left out. Where a call stands in place of a potency, no number is given. A number with no mark means an inactive call. Activity calls are given as the source filed them. Calls follow the shape of the dose curve; as a rule, active = well fitted curve in the direction sought with a large enough effect; inconclusive = small, poorly fitted or top-dose-only effect, or another doubt; inactive = no such curve, though single readings can be large; an effect the other way counts as inactive or inconclusive.

How the values were obtained:
[1] = qHTS of pediatric cancer cell lines to identify multiple opportunities for drug repurposing: Primary screen for TC32 cells (AID 1347089); also: nearly all actives have a fitted effect of over 60% in size
How it was run: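 qHTS, TC32, 48 h drug treatment, CellTiter-Glo luminescence as a proxy for metabolically active cells; primary top concentration 46 µM (MIPE 11-pt, NPC 8-pt); confirmatory 11-pt.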

[2] = qHTS of pediatric cancer cell lines to identify multiple opportunities for drug repurposing: Primary screen for SJ-GBM2 cells (AID 1347091)
How it was run: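 Viability measured as metabolically active cells via CellTiter-Glo luminescence following 48 hours of compound exposure, 11-point dilutions in confirmatory testing. 500-1,000 cells/well plated 5 hours before dosing; controls were DMSO and 2.3 µM bortezomib.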

[3] = qHTS of pediatric cancer cell lines to identify multiple opportunities for drug repurposing: Primary screen for A673 cells (AID 1347092); also: nearly all actives have a fitted effect of over 45% in size
How it was run: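 Luminescence from CellTiter-Glo, taken after 15 min at room temperature, served as the proxy for metabolically active cells following 48 h treatment. Both potency and efficacy were taken from curves fitted to the titration data.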

[4] = qHTS of pediatric cancer cell lines to identify multiple opportunities for drug repurposing: Primary screen for SK-N-MC cells (AID 1347093); as to activity change, negative = cytotoxic: series mostly up to about 46 µM
How it was run: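 Metabolically active cells were quantified by ATP-dependent luminescence (CellTiter-Glo, 15 min at room temperature) following 48 h treatment. Cells had been plated at 500-1,000 per well and settled for 5 h beforehand.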

[5] = qHTS of pediatric cancer cell lines to identify multiple opportunities for drug repurposing: Primary screen for BT-37 cells (AID 1347094); as to activity change, negative = cytotoxic: series mostly up to about 57 µM
How it was run: (§1)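 Viability was measured as metabolically active cells after 48 hours of treatment, read by CellTiter-Glo luminescence. Compounds were tested at multiple final concentrations, giving concentration-response curves.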

[6] = qHTS of pediatric cancer cell lines to identify multiple opportunities for drug repurposing: Primary screen for NB-EBc1 cells (AID 1347095)
How it was run: as §1

[7] = qHTS of pediatric cancer cell lines to identify multiple opportunities for drug repurposing: Primary screen for U-2 OS cells (AID 1347096); also: nearly all actives have a fitted effect of over 50% in size
How it was run: (§2)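 Viability after 48 h compound treatment at 37C, 500-1,000 cells/well, read as ATP luminescence with CellTiter-Glo. Primary screens used 11-point (MIPE, 0.78 nM-46 µM) or 8-point (NPC, 0.59 nM-46 µM) final concentrations; follow-up screens used 11-point dilutions.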

[8] = qHTS of pediatric cancer cell lines to identify multiple opportunities for drug repurposing: Primary screen for Saos-2 cells (AID 1347097); also: nearly all actives have a fitted effect of over 40% in size
How it was run: as §1

[9] = qHTS of pediatric cancer cell lines to identify multiple opportunities for drug repurposing: Primary screen for SK-N-SH cells (AID 1347098); also: nearly all actives have a fitted effect of over 65% in size;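 as to activity change, negative = cytotoxic: DMSO served as neutral control and bortezomib at 2.3 µM as positive control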
How it was run: (§3)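 Cells (500-1,000/well) rested 5 h, then received compounds for 48 h; metabolically active cells were measured by CellTiter-Glo luminescence. Final concentrations spanned up to 46 µM (MIPE, 11-point) or 0.59 nM-46 µM (NPC, 8-point) in primary screens, 11-point in follow-ups.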

[10] = qHTS of pediatric cancer cell lines to identify multiple opportunities for drug repurposing: Primary screen for LAN-5 cells (AID 1347100)
How it was run: as §2

[11] = qHTS of pediatric cancer cell lines to identify multiple opportunities for drug repurposing: Primary screen for BT-12 cells (AID 1347101); also: nearly all actives have a fitted effect of over 25% in size
How it was run: as §3

[12] = qHTS of pediatric cancer cell lines to identify multiple opportunities for drug repurposing: Primary screen for Rh18 cells (AID 1347102); also: nearly all actives have a fitted effect of over 65% in size
How it was run: as §2

[13] = qHTS of pediatric cancer cell lines to identify multiple opportunities for drug repurposing: Primary screen for OHS-50 cells (AID 1347103); also: nearly all actives have a fitted effect of over 40% in size
How it was run: as §3

[14] = qHTS of pediatric cancer cell lines to identify multiple opportunities for drug repurposing: Primary screen for RD cells (AID 1347104); also: nearly all actives have a fitted effect of over 55% in size
How it was run: as §1

[15] = qHTS of pediatric cancer cell lines to identify multiple opportunities for drug repurposing: Primary screen for NB1643 cells (AID 1347099); also: nearly all actives have a fitted effect of over 50% in size
How it was run: as §1
Potency is read from the fitted curve at half-maximal effect.

In the case of Nc1ccc(/C=C/c2ccc(N)cc2S(=O)(=O)O)c(S(=O)(=O)O)c1, the activity change, negative = cytotoxic [1] was 14.3% [at 0.594 µM], the activity change, negative = cytotoxic [2] was 4.37% [at 0.597 µM] and the activity change, negative = cytotoxic [3] was 1.22% [at 0.597 µM]. It also gave an activity change, negative = cytotoxic [4] of -3.26% [at 0.597 µM], an activity change, negative = cytotoxic [5] of 22.8% [at 0.745 µM] and an activity change, negative = cytotoxic [6] of 25.1% [at 0.597 µM]. The activity change, negative = cytotoxic [7] was 17% [at 0.597 µM], the activity change, negative = cytotoxic [8] was 2.49% [at 0.597 µM] and the activity change, negative = cytotoxic [9] was 12.2% [at 0.741 µM]. For the same compound, the activity change, negative = cytotoxic [10] was 21.1% [at 0.597 µM], the activity change, negative = cytotoxic [11] was 16.8% [at 0.745 µM] and the activity change, negative = cytotoxic [12] was 24% [at 0.597 µM]. For the same compound, the activity change, negative = cytotoxic [13] was 19.6% [at 0.73 µM] and the activity change, negative = cytotoxic [14] was 13.1% [at 0.597 µM].
With CN1C(CCl)Nc2cc(Cl)c(S(N)(=O)=O)cc2S1(=O)=O (configuration not stated) the Potency [1] was “inactive”, the Potency [2] was “inactive” and the Potency [4] was “inactive”. For the same compound, the Potency [5] was “inactive”, the Potency [6] was “inactive” and the Potency [7] was “inactive”. The Potency [8] was “inactive”, the Potency [9] was “inactive” and the Potency [15] was “inactive”. For the same compound, the Potency [10] was “inactive”, the Potency [11] was “inactive” and the Potency [12] was “inactive”. The Potency [13] was “inactive” and the Potency [14] was “inactive”.
In the case of O=C(O)CNC(=O)c1ccccc1, the Potency [1] was “inactive”, the Potency [2] was “inactive” and the Potency [3] was “inactive”. The Potency [4] was “inactive”, the Potency [5] was “inactive” and the Potency [6] was “inactive”. The Potency [7] was “inactive”, the Potency [8] was “inactive” and the Potency [15] was “inactive”. The Potency [10] was “inactive”, the Potency [11] was “inactive” and the Potency [12] was “inactive”. The Potency [13] was “inactive” and the Potency [14] was “inactive”.
With CCOC(=O)/C=C(C)/C=C/C=C(C)/C=C/c1c(C)cc(OC)c(C)c1C the Potency [1] was “inactive”, the Potency [2] was “inactive” and the Potency [3] was “inactive”. The Potency [5] was “inactive”, the Potency [6] was “inactive” and the Potency [7] was “inactive”. The Potency [8] was “inactive”, the Potency [15] was “inactive” and the Potency [10] was “inactive”. For the same compound, the Potency [13] was 24600 nM (active) and the Potency [14] was “inactive”.
For c1ccc(-c2ccc(C(c3ccccc3)n3ccnc3)cc2)cc1 (configuration not stated), the Potency [1] was “inactive”, the Potency [2] was “inactive” and the Potency [8] was “inactive”. The Potency [12] was “inactive”.
With COc1ccc(OC)c(C(O)CNC(=O)CN)c1 (configuration not stated) the Potency [1] was “inactive”, the Potency [2] was “inactive” and the Potency [3] was “inactive”. For the same compound, the Potency [4] was “inactive”, the Potency [5] was “inactive” and the Potency [6] was “inactive”. For the same compound, the Potency [7] was “inactive”, the Potency [8] was “inactive” and the Potency [9] was “inactive”. The Potency [10] was “inactive”, the Potency [11] was “inactive” and the Potency [12] was “inactive”. The Potency [13] was “inactive” and the Potency [14] was “inactive”.
With COc1cccc2c1C(=O)c1c(O)c3c(c(O)c1C2=O)C[C@@](O)(C(C)=O)C[C@@H]3O[C@H]1C[C@H](N)[C@H](O)[C@H](C)O1 the Potency [1] was 236 nM (active), the Potency [3] was 266 nM (active) and the Potency [4] was 84.1 nM (active). The Potency [5] was 110 nM (active), the Potency [6] was 53.1 nM (active) and the Potency [7] was 6680 nM (active). The Potency [8] was 266 nM (active), the Potency [9] was 386 nM (active) and the Potency [15] was 133 nM (active). The Potency [11] was 550 nM (active), the Potency [12] was 473 nM (active) and the Potency [13] was 347 nM (active). The Potency [14] was 1190 nM (active).
With N[C@@H](CCC(=O)N[C@@H](CS)C(=O)NCC(=O)O)C(=O)O the Potency [1] was “inactive”, the Potency [2] was “inactive” and the Potency [4] was “inactive”. For the same compound, the Potency [5] was “inactive”, the Potency [6] was “inactive” and the Potency [7] was “inactive”. For the same compound, the Potency [8] was “inactive”, the Potency [9] was “inactive” and the Potency [15] was “inactive”. For the same compound, the Potency [10] was “inactive”, the Potency [11] was “inactive” and the Potency [13] was “inactive”. For the same compound, the Potency [14] was “inactive”.
With CCOC(=O)OC(C)OC1=C(C(=O)Nc2ccccn2)N(C)S(=O)(=O)c2ccccc21 (configuration not stated) the Potency [1] was “inactive”, the Potency [2] was “inactive” and the Potency [3] was “inactive”. The Potency [4] was “inactive”, the Potency [5] was “inactive” and the Potency [6] was “inactive”. For the same compound, the Potency [7] was “inactive”, the Potency [8] was “inactive” and the Potency [15] was “inactive”. The Potency [10] was “inactive”, the Potency [11] was “inactive” and the Potency [12] was “inactive”. For the same compound, the Potency [13] was “inactive”.
For CCCCc1nc(Cl)c(CO)n1Cc1ccc(-c2ccccc2-c2nn[nH]n2)cc1, the Potency [1] was “inactive”, the Potency [2] was “inactive” and the Potency [5] was “inactive”. The Potency [6] was “inactive”, the Potency [7] was “inactive” and the Potency [8] was “inactive”. The Potency [9] was “inactive”, the Potency [10] was “inactive” and the Potency [11] was “inactive”. For the same compound, the Potency [12] was “inactive”, the Potency [13] was “inactive” and the Potency [14] was “inactive”.
With OCc1ccccc1O the Potency [1] was “inactive”, the Potency [2] was “inactive” and the Potency [3] was “inactive”. The Potency [4] was “inactive”, the Potency [5] was “inactive” and the Potency [6] was “inactive”. For the same compound, the Potency [7] was “inactive”, the Potency [8] was “inactive” and the Potency [15] was “inactive”. The Potency [10] was “inactive”, the Potency [11] was “inactive” and the Potency [12] was “inactive”. For the same compound, the Potency [13] was “inactive” and the Potency [14] was “inactive”.
For Cc1cc(O)c(C(C)C)cc1Cl, the Potency [1] was “inactive”, the Potency [2] was “inactive” and the Potency [3] was “inactive”. The Potency [4] was “inactive”, the Potency [5] was “inactive” and the Potency [6] was “inactive”. For the same compound, the Potency [7] was “inactive”, the Potency [9] was “inactive” and the Potency [15] was “inactive”. The Potency [10] was “inactive”, the Potency [11] was “inactive” and the Potency [12] was “inactive”. For the same compound, the Potency [14] was “inactive”.
With O=C(Nc1ccc(Oc2ccc(Cl)cc2)c(Cl)c1)c1cc(I)cc(I)c1O the Potency [1] was “inactive”, the Potency [2] was 15000 nM (active) and the Potency [5] was “inactive”. For the same compound, the Potency [6] was 26600 nM (active), the Potency [7] was “inactive” and the Potency [11] was “inactive”. The Potency [12] was “inactive”.
In the case of Cc1c(N(C)CS(=O)(=O)O)c(=O)n(-c2ccccc2)n1C, the Potency [1] was “inactive”, the Potency [2] was “inactive” and the Potency [4] was “inactive”. The Potency [5] was “inactive”, the Potency [6] was “inactive” and the Potency [7] was “inactive”. The Potency [8] was “inactive”, the Potency [15] was “inactive” and the Potency [10] was “inactive”. For the same compound, the Potency [11] was “inactive”, the Potency [12] was “inactive” and the Potency [13] was “inactive”. The Potency [14] was “inactive”.
In the case of NC(=O)C(=O)N/N=C/c1ccc([N+](=O)[O-])o1, the Potency [1] was “inactive”, the Potency [2] was “inactive” and the Potency [15] was 21100 nM (active). For the same compound, the Potency [10] was 29900 nM (active).
With COc1cccc(OC)c1C(=O)N[C@@H]1C(=O)N2[C@@H]1SC(C)(C)[C@@H]2C(=O)O the Potency [1] was “inactive”, the Potency [2] was “inactive” and the Potency [3] was “inactive”. For the same compound, the Potency [4] was “inactive”, the Potency [5] was “inactive” and the Potency [6] was “inactive”. The Potency [7] was “inactive”, the Potency [8] was “inactive” and the Potency [9] was “inactive”. The Potency [15] was “inactive”, the Potency [10] was “inactive” and the Potency [11] was “inactive”. The Potency [13] was “inactive”.
With CC1(C)O[C@@H]2C[C@H]3[C@@H]4CCC5=CC(=O)CC[C@]5(C)[C@@]4(F)[C@@H](O)C[C@]3(C)[C@]2(C(=O)CCl)O1 the Potency [1] was “inactive”, the Potency [2] was “inactive” and the Potency [3] was “inactive”. For the same compound, the Potency [4] was “inactive”, the Potency [5] was “inactive” and the Potency [6] was “inactive”. For the same compound, the Potency [7] was “inactive”, the Potency [8] was “inactive” and the Potency [9] was “inactive”. For the same compound, the Potency [15] was “inactive”, the Potency [10] was “inactive” and the Potency [12] was “inactive”. The Potency [14] was “inactive”.
With C[C@]12CC[C@@H]3c4ccc(O)cc4CC[C@H]3[C@@H]1C[C@@H](O)[C@@H]2O the Potency [1] was “inactive”, the Potency [2] was “inactive” and the Potency [3] was “inactive”. For the same compound, the Potency [4] was “inactive”, the Potency [5] was “inactive” and the Potency [7] was “inactive”. The Potency [8] was “inactive”, the Potency [9] was “inactive” and the Potency [15] was “inactive”. For the same compound, the Potency [10] was “inactive”, the Potency [11] was “inactive” and the Potency [12] was “inactive”. For the same compound, the Potency [14] was “inactive”.
